# Bioassay records as filed in PubChem BioAssay.
# a7 integrin act – integrin-mediated muscular dystrophy alleviation activation; alpha7betagal myoblasts, beta-gal FDG fluorescence, 48 h; Potency, µM (top dose mostly 38.3 µM), for the others: at the top dose activation, usual class: activators; 350,000 tested, 0.064% active; AID 624291;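 note: potency is the fitted concentration of half-maximal effect; 100% = response of the positive control SU9516; nearly all actives have a fitted effect of over 60% in size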
#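 Alpha7betagal+/- myoblasts (passage 13) were plated 16-24 hr, then exposed to compounds (1:260 dilution of DMSO stock) for 48 hours at 37C. After MPER lysis, β-galactosidase reporter activity was read as FDG fluorescence (ex 480/em 540) after 30 minutes.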
# ATXN viability – reduces viability in counter-screen for ATXN expression inhibitors. S2 cells (HEK-293 line with an ATXN2-luciferase reporter) viability, CellTiter-Fluor protease fluorescence, 24 h. Potency, µM (doses to about 56.7 µM), actives largely listed as cytotoxic. 400,000 tested, 0.49% active; note: potency is the fitted concentration of half-maximal effect; nearly all actives have a fitted effect of over 40% in size
# IL-1B inflam inh – inflammasome signaling inhibition, IL-1 beta readout; activity change, % at 57.5 µM; THP-1 LPS/ATP IL-1B secretion, AlphaLISA, 16 h; active compounds read low; AID 743279; 360,000 tested, 4.7% active; in the data active = activity change below about -50%; inconclusive = mostly about -30% to -49%; note: % is set by controls: 0 for no effect and ±100 for the full control effect
#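 Secreted IL-1B measured by AlphaLISA bead assay after 16 h compound exposure of THP-1 cells; compounds (final up to 57.5 uM) added 1 h before LPS (250 ng/mL) and ATP (1.25 mM) stimulation; lower signal means less secretion.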
# DRD3 antagonist – blocks the human D3 dopamine receptor; P35462; max response, negative = inhibition, %; 360,000 tested, 2.5% active; D3R cells, DiscoveRx beta-arrestin luminescence, antagonist mode; active compounds read low; in the data active = max response below about -50%; inconclusive = no clear call, values can overlap the other calls; note: % is set by controls: 0 for no effect and ±100 for the full control effect
# Target sequence (P35462 whole entry, looked up): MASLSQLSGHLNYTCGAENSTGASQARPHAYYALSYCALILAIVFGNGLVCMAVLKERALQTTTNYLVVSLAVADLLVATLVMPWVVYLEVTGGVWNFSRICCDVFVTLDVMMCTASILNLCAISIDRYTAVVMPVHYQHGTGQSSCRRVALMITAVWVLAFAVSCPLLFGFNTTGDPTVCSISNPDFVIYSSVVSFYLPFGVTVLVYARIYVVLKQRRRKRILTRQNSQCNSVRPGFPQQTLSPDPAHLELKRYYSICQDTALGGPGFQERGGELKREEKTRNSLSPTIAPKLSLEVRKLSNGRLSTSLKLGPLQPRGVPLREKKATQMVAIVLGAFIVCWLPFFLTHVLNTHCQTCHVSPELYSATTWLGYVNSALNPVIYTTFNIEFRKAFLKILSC
#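 Cells plated overnight at 1500 cells/well, then exposed to library compounds with dopamine controls for 90 minutes at 37 degrees C. DiscoveRx reagent added for 30–60 minutes at room temperature; luminescence read, quantitative HTS format.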
# D3 ag – D3 dopamine receptor (human) agonism; P35462; D3R DiscoveRx beta-arrestin cells, luminescence, 90 min; max activation, %; 410,000 tested, 0.58% active; AID 652048; in the data active = max activation above about 30%; note: 0% is about no effect
#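 Agonist-mode cell screen: cells plated at 1500/well and incubated overnight at 37 °C, then exposed to library compounds for 90 min at 37 °C. Detection reagent was added for 30–60 min at room temperature, and luminescence was read.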
# ATXN2 expr inh – ATXN2 expression inhibition; AID 1745845; 360,000 tested, 0.72% active; Potency, µM (titrated, usually from 57 µM), inactives show at the highest dose activity change, negative = inhibition, most hits filed as inhibitors; HEK-293 ATXN2-luciferase reporter, luminescence, 24 h; note: potency is the fitted concentration of half-maximal effect; % is set by controls: 0 for no effect and ±100 for the full control effect; nearly all actives have a fitted effect of over 55% in size
#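 ATXN2-luciferase reporter cells (luciferase flanked by upstream and downstream ATXN2 gene portions) were treated 24 h at 37 °C with compounds at up to 57 uM. SteadyGlo luminescence gave expression; GF-AFC fluorescence gave viability.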
# * = called active by the depositor; i = inactive; ? = inconclusive; · = no result given; [ ] = remark or other dose. Most compounds without a hit are left out; they make up all but 7% or so of the library. Unless noted, calls come from the whole dose curve; as a rule, active = well fitted curve in the direction sought with a large enough effect; inconclusive = small, poorly fitted or top-dose-only effect, or another doubt; inactive = no such curve, though single readings can be large; an effect the other way counts as inactive or inconclusive.
SMILES,a7 integrin act,ATXN viability,IL-1B inflam inh,DRD3 antagonist,D3 ag,ATXN2 expr inh
O=C(COC(=O)c1ccccc1OCC(=O)Nc1ccc(Br)cc1)Nc1ccccc1,13%,?,12,-51*,-4,-5%
Cc1ccc(-c2ccc(C3C(C#N)=C(N)Oc4n[nH]c(C)c43)o2)cc1 (centres undefined),-30%,i,2,-26,0,-3%
COC(=O)[C@H]1[C@H]2C[C@H]3c4[nH]c5ccccc5c4CCN3C[C@H]2CC[C@@H]1O,·,i,-2,-132*,-94,0%
N#C/C(=C\c1cccnc1)c1ccc([N+](=O)[O-])cc1,-20%,?,-21,7,4,9%
COc1cc2c(cc1OC)CN(Cc1ccc(OC)c(C)c1OC)CC2,-30%[7.66 µM],i,-12,-77*,-7,-22%
Cc1ccc(NC(=O)C(C)Sc2n[nH]c(CNc3ccccc3)n2)cc1 (centres undefined),6%,i,-25,4,-11,0%
Cc1ccc2c(c1)cc1c(=O)[nH]ncn12,0%,i,7,12,5,26%
C=CCC[C@H](Cc1ccc(F)cc1)C(=O)OC[C@@H](Cc1c[nH]c2ccccc12)NC(=O)[C@@H](CC=C)CC(=O)N[C@@H](CO)Cc1ccccc1,-35%,13µM*,-30,-20,-2,?
COC(=O)[C@@]1(Cc2ccc(F)cc2)[C@@H]2[C@@H](CC(=O)[C@H]2CC(=O)C(=O)N(C)C)CN1C(=O)c1ccccc1,0%,i,-19,-2,6,-14%
CCN1CCN(c2ccc(NC(=O)COc3ccc(Cl)cc3C)cc2)CC1,-21%,i,-11,-52*,-23,-15%
O=C(Nc1nc2ccccc2[nH]1)c1ccc(Cl)c([N+](=O)[O-])c1,-33%,i,-1,19,-7,22%[11.3 µM]
O=C(O)CSc1nc(SCc2ccccc2Cl)nc2c1CCCC2,-14%,i,14,0,-3,-1%
O=C(/C=C/c1ccc(S(=O)(=O)N2CCOCC2)cc1)NC(=S)NCCCn1ccnc1,-39%,i,-75*,0,-1,19%
CCOc1cc(CNCCSc2nnnn2C)cc(Br)c1OCc1ccccc1F,0%,?,-65*,10,11,-23%
Cc1ccc2oc(C(=O)Nc3ccc(S(=O)(=O)N(C)Cc4ccccc4)cc3)cc(=O)c2c1,·,i,·,·,-4,-18%
COC(=O)c1sc2cccc(F)c2c1S(=O)(=O)NCc1ccc(Cl)cc1,·,i,·,·,-3,-3%
COc1ccc(S(=O)(=O)N(C)C[C@H]2OCc3cn(nn3)CCCC(=O)N([C@H](C)CO)C[C@@H]2C)cc1,11%,i,7,10,8,2%
Cc1c(C(=O)Nc2ccccc2N2CCN(C)CC2)oc2ccc(F)cc12,-47%,i,-78*,0,-14,?
CCCCCCn1c(=O)n2n(c1=O)[C@@H]1CN(S(=O)(=O)c3ccc(C)cc3)C[C@]1(O)[C@@H](OC(=O)Nc1cccs1)C2,-60%,?,-52*,-24,-13,-25%
CCC(C)(C)C1CCc2c(sc(N)c2C(N)=O)C1 (centres undefined),-11%,i,-15,6,2,-14%
OC[C@H]1O[C@@H](c2nc(-c3ccccc3Br)no2)[C@H](O)[C@@H]1O,·,i,0,?,-6,-8%
CCNC(=O)C1(C)CCCN1C(=O)c1ccc2c(c1)OCO2 (centres undefined),·,i,0,6,87*,7%
CC1CN(CCOc2ccccc2C(C)C)CC(C)O1 (centres undefined),14%,i,19,-69*,-26,3%
COc1cccc(-n2nnc3c(=O)n(C/C=C/c4ccccc4)cnc32)c1,-1%,i,5,-14,-2,5%
O=C1C(SCCO)=C(SCCO)C(=O)c2ccccc21,·,·,-54*,-136*,-67,?
SMILES,a7 integrin act,ATXN viability,IL-1B inflam inh,DRD3 antagonist,D3 ag,ATXN2 expr inh
COc1cc2c(C#N)c(N3CCc4ccccc4C3)nc(N)c2c(N)n1,-12%,i,-54*,-4,2,11%
O=C(CCN1CCCCCC1)Nc1ccc(F)cc1,14%,i,-7,-84*,-37,6%
N=c1n(Cc2ccccc2Cl)c2ccccc2n1CC(O)c1ccco1 (centres undefined),5%,i,-4,11,-9,-2%
O=C(Nc1cccc(S(=O)(=O)N2CCOCC2)c1)c1cc(=O)[nH]c2ccccc12,-1%,i,-28,5,4,5%
C/C(=N\Nc1nc(C)cc(-c2ccccc2)n1)c1ccc(O)cc1,-41%,i,-74*,16,8,-22%
CC(=O)CCc1ccccc1,20%,i,8,-4,12,3%
O=C(N/N=C/c1ccccn1)c1ccc(Cl)cc1,-62%,i,-101*,?,-16,?
CCc1nc2ccc(C(=O)NCc3cccs3)cn2c1N(C)Cc1nccs1,·,i,-54*,-21,-7,-17%
C=C1CC(Cn2cc(Br)c(=O)[nH]c2=O)(c2ccc(-c3ccccc3)cc2)OC1=O (centres undefined),-55%,?,-2,-89*,-4,28µM*
COC(=O)Nc1ncc(CN2CCC(c3ccccc3)CC2)s1,-19%,i,11,-54*,10,4%
CCCCn1nnc(NC(=S)NC(=O)c2ccc(-c3cccc(Cl)c3Cl)o2)n1,17%,i,10,-71*,-23,-7%
c1ccc(Cc2c[nH]c3ccccc23)cc1,-11%,i,17,12,2,-7%
Cc1noc(C)c1COc1ccccc1C(=O)NCCc1ccc(Cl)cc1,23%,i,-69*,10,7,7%
CC[n+]1ccc(/C=C/c2ccc(N(C)C)cc2)c2ccccc21,?,8.9µM*,-106*,-3,-9,?
CC(=O)NC(CCS(C)(=O)=O)C(=O)Nc1cc(Cl)ccc1Cl (centres undefined),-6%,i,12,-2,-1,-15%
O=C(Nc1cccnc1)c1ccc(COc2ccccc2Br)o1,-49%,?,-12,5,27,-21%
CC(c1ccccc1)C1NC(C(=O)O)CS1 (centres undefined),1%,i,5,-11,1,5%
CC(=O)NNC(=O)CN1C(=O)/C(=C/c2ccccc2)SC1=S,-26%,i,-13,1,-2,2%
CN(C)C(=S)NC1CCS(=O)(=O)C1 (centres undefined),-10%,i,12,3,7,-3%
COc1ccccc1CCNC(=O)C(=O)NCC(c1ccco1)S(=O)(=O)c1ccc(C)cc1 (centres undefined),·,·,·,·,-21,·
